# In the library only some 2.8% were active in any assay of this set; here they are far more common.
# POLI inh: blocks human DNA polymerase iota activity | Q9UNA4 | Pol iota fluorescent replication assay, 10 min | Potency, µM (series often up to 115 µM), for the others: top-dose activity, negative = inhibition, hits mostly inhibitors | hit rate 1% among 390,000 | AID 588590; also: potency is read from the fitted curve at half-maximal effect
#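 Pol iota at 10 nM preincubated 15 min with compounds at room temperature; reaction started with fluorescent substrate, 50 nM final. Fluorescence read kinetically at 0 and 10 min; buffer-only wells as negative control.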
# WRN helicase inh: WRN helicase (human) inhibition. Q14191. WRN helicase unwinding, fluorescent forked duplex, kinetic. Potency, µM (top dose mostly 114 µM), inactives show at the highest dose activity change, negative = inhibition, actives largely listed as inhibitors. hit rate 0.46% among 360,000; also: potency is read from the fitted curve at half-maximal effect; % is scaled to controls: 0 for no effect and ±100 for the full control effect; nearly all actives have a fitted effect of over 55% in size
#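 Kinetic fluorescence helicase assay: unwinding of a quenched forked DNA duplex (100 nM final) with 2 mM ATP final raises red fluorescence (525/598 nm). Compounds sat 15 min at room temperature with 20 nM WRN beforehand.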
# PI5P4K alpha inh: inhibitors of human PI5P4K alpha | P48426 | PI5P4Kalpha enzyme, ADP-Glo luminescence, 60 min; active compounds read low | max response, % | hit rate 1.2% among 330,000; active = max response of -50% or lower; inconclusive = between -30% and -50%; inactive = -30% or higher; also: value at the top dose of about 77 µM; % is scaled to controls: 0 for no effect and ±100 for the full control effect
#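 Single end-point luminescence (ADP-Glo) quantified ADP from PI5P4Kalpha turnover; ATP 5 microM final, 1 h at RT, 0.1% CHAPS and 0.28 mM EGTA in HEPES pH 7.4.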
# Pol beta inh: blocks human DNA polymerase beta activity; AID 485314; P06746; hit rate 1.3% among 340,000; Potency, µM (series often up to 114 µM), for the others: at the highest dose activity change, negative = inhibition, usual class: inhibitors; Pol beta primer extension/strand displacement, fluorescence kinetic; also: potency is read from the fitted curve at half-maximal effect; % is scaled to controls: 0 for no effect and ±100 for the full control effect
#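 Preincubation: enzyme (10 nM) with compound, 15 min, RT. Reaction: substrate added to 50 nM final. Reads: 0 and 10 min. Analysis: normalized, Hill fit.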
# POLK inh: blocks human DNA polymerase kappa activity; purified Pol kappa, fluorescent DNA synthesis assay, 10 min; Potency, µM (series often up to 107 µM), inactives show at the highest dose activity, negative = inhibition, hits mostly inhibitors; hit rate 0.53% among 400,000; also: potency is read from the fitted curve at half-maximal effect; % is scaled to controls: 0 for no effect and ±100 for the full control effect
#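 Kinetic fluorescence screen: compound preincubated 15 min RT with 10 nM enzyme; 50 nM substrate (final) initiates; reads at 0/10 min.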
# Pol eta inh: inhibitors of human DNA polymerase eta. Potency, µM (top dose mostly 114 µM), without a hit: at the highest dose activity change, negative = inhibition, actives largely listed as inhibitors. Q9Y253. hit rate 1.2% among 390,000. recombinant Pol eta, fluorescent DNA replication assay; also: potency is read from the fitted curve at half-maximal effect; % is scaled to controls: 0 for no effect and ±100 for the full control effect
# Target sequence (Q9Y253 whole entry, looked up): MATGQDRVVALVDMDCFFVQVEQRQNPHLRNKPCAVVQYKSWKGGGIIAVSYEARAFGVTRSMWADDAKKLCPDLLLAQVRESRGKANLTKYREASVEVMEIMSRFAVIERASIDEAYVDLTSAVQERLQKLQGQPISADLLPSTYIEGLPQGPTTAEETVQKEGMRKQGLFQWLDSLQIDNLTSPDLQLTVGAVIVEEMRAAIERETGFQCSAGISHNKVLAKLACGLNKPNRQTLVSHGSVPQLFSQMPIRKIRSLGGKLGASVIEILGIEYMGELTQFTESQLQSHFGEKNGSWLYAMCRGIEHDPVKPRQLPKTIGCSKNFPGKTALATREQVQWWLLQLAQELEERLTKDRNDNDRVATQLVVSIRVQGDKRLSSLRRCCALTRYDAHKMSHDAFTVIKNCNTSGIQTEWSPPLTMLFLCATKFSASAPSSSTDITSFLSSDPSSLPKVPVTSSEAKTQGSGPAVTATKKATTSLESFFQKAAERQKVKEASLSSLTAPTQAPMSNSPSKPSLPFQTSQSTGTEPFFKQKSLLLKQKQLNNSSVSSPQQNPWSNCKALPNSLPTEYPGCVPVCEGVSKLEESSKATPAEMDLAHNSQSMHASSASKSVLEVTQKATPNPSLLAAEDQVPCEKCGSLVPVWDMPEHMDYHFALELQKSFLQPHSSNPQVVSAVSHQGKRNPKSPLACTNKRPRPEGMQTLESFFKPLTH
#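 Pol eta at 10 nM preincubated with compounds 15 min at room temperature; reaction started with fluorescent substrate (50 nM final) and read kinetically at 0 and 10 min.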
# * marks the source's active call; other numbers are inactive results; ? = inconclusive; . = no result given; ! = a repeat was not active; [ ] = dose if it differs, or a comment. Unless noted, calls follow the shape of the dose curve; as a rule, active = well fitted curve in the direction sought with a large enough effect; inconclusive = small, poorly fitted or top-dose-only effect, or another doubt; inactive = no such curve, though single readings can be large; an effect the other way counts as inactive or inconclusive.
SMILES,POLI inh,WRN helicase inh,PI5P4K alpha inh,Pol beta inh,POLK inh,Pol eta inh
O=C1NC(=O)C(Cc2ccccc2)(c2cccnc2)N1 (stereo unspecified),30%,0%,0,-4%,-13%,-12%
COc1ccc(C(=O)/C=C/c2cc(C(=O)O)cc3c2OCOC3)c(O)c1,?,?,-29,?,-27%,50µM*
CC(C)CC(=O)Nc1ccc(-c2nnn(CC(=O)NCc3ccco3)n2)cc1,79µM*,-2%[11.6 µM],-2,?,-25%,16%
COc1ccc(CNC(=O)CCc2c(C)nc3c4cccnc4nn3c2C)cc1,21%,.,.,27%,-4%,-16%
O=S(=O)(NC1=NCCCCC1)c1ccc2sc(NS(=O)(=O)c3ccc4ccccc4c3)nc2c1,11µM*,3%,-28,1%,-20%,?
CC1=NN(c2ccc(C)cc2)C(=O)/C1=C\C=C\c1ccccc1,100%,-6%[11.6 µM],4,-5%,-4%,?
C#CCn1cc(/C=N/NC(=O)COc2cccc3cccnc23)c2ccccc21,22µM*,?,-25,?,?,?
O=c1[nH]cc(CCc2ccccc2)c(=O)[nH]1,.,15%,-5,.,.,-13%
CCn1c(=N)c(S(=O)(=O)c2ccccc2)cc2c(=O)n3ccccc3nc21,4%,11%,-11,-1%,6%,-2%
COC(=O)N(C)C[C@@H]1OCc2cnnn2CCCC(=O)N([C@@H](C)CO)C[C@H]1C,.,5%,1,.,.,-12%
O=S(=O)(c1cccc2ccccc12)N1CCN(c2nc(-c3cccs3)nc3ccccc23)CC1,-10%,.,.,.,-14%,.
COc1ccc(C)cc1-n1nnnc1SCC(=O)NC(=O)NCc1ccco1,28µM*,-3%[11.6 µM],.,14µM*,?,89µM*
C/C=C/C=C/[C@H]1Cc2cc(O)cc(O)c2O1,.,.,.,50µM*,.,.
O=c1oc2cc(O)ccc2c2oc3cc(O)ccc3c12,?,?,?,35µM*,?,?
CC(C)n1c(=O)[nH][nH]c1=S,72%,56µM*,-103*,1%,0%,-3%
Cc1ccc(Cn2c(SCc3ccc(C(=O)NC4CCCCC4)cc3)nc3ccncc32)cc1,-23%,.,.,-4%,-4%,-10%
COc1ccc(N2CSC3=C(C#N)C(c4cc(OC)ccc4OC)CC(=O)N3C2)c(OC)c1 (stereo unspecified),?,10%,-85*,10%,-28%,-15%
N#C/C(=C/c1ccc(C(=O)O)cc1)C(=O)NCc1ccccc1,?,-34%[11.6 µM],.,1%,-3%,-5%
Cc1cc(=O)n(CC(=O)NC(C)c2ccccc2)c2c1c(C)nn2-c1cccc(F)c1 (stereo unspecified),?,.,.,22µM*,-41%,-5%
CCOc1cccc(/C=N/NC(=S)Nc2ccccc2[N+](=O)[O-])c1O,-27%,-3%,-21,1%,-11%,-5%
COc1ccc(S(=O)(=O)N2CCOCC2)cc1NC(=O)c1ccc(S(=O)(=O)N(C)c2ccccc2OC)cc1,34%,-1%,5,.,-1%,-27%
Cc1cc(=O)oc2cc(OCC(O)CN3CCN(c4ccc(F)cc4)CC3)ccc12 (stereo unspecified),32%,3%[57.1 µM],.,0%,-4%,-8%
CCOc1ccc(NC(=O)c2sc(NC(C)=O)c(C(=O)OC)c2C)cc1,82%,11%,-5,-11%,-2%,-20%
C=C1c2c(Cl)ccc(O)c2C(O)=C2C(=O)[C@@]3(O)C(O)=C(C(N)=O)C(=O)[C@@H](N(C)C)[C@@H]3[C@@H](O)[C@H]12,.,.,.,.,2.5µM*,.
N[C@H](C(=O)O)C1C(C(=O)O)C1C(=O)O (stereo partly specified),.,.,.,.,6%[19.4 µM],.
SMILES,POLI inh,WRN helicase inh,PI5P4K alpha inh,Pol beta inh,POLK inh,Pol eta inh
COc1ccc2[nH]c(=O)c(CN(C3CCCCC3)C(c3nnnn3Cc3ccco3)C(C)C)cc2c1 (stereo unspecified),16µM*,?,-67*,35µM*,?,18µM*
COc1ccc(-c2nc3cnc(OC)nc3n(-c3ccc(OC)cc3)c2=O)cc1,.,.,.,.,1%[60.1 µM],.
COc1ccc(C(=O)NCc2cn3ccc(C)cc3n2)cc1,7%,.,.,-2%,5%,1%
CCc1cccc(C)c1NC(=O)c1cc(S(=O)(=O)NCc2ccccc2Cl)ccc1F,-23%,.,.,-9%,-9%[60.1 µM],-11%
COc1cccc(-c2cnc3c(NC=O)cc(-c4cccc(C(=O)N(C)C)c4)cn23)c1,.,2%[57.1 µM],?,.,.,.
O=C(NNC(=O)C1C2CCCCC21)c1coc(=O)c(Br)c1 (stereo unspecified),45µM*,-5%[11.6 µM],?,?,?,50µM*
COc1cc2ccccc2cc1C(=O)Nc1ccc(O)cc1,66%,-14%,-3,22µM*,-6%,-3%
Cc1cc2nc(-c3ccc(SCC(=O)N4CCN(C(=O)c5ccco5)CC4)nc3)[nH]c2cc1C,?,?,.,35µM*,?,79µM*
Cc1cc(C)cc(N=Cc2ccc([N+](=O)[O-])s2)c1,79µM*,-2%[11.6 µM],-4,?,-19%,32µM*
CCOc1ccc(C(=O)NC(=S)Nc2ccccn2)cc1[N+](=O)[O-],-2%,-5%,-7,9%,-11%,-4%
CS/C(=N\S(=O)(=O)c1cccs1)NC(=O)CSc1nc2ccccc2s1,?,?,?,?,-26%,50µM*
O=c1c2ccccc2oc2ccc(-c3ccoc3)cc12,14µM*,.,.,.,?,.
COc1ccc(/C=C2/C(=O)N(c3ccccc3)N=C2C)cc1Br,1.3µM*,-17%[11.6 µM],4,18%,3%,?
CN(C)C1CN(Cc2cn(Cc3ccc(C(F)(F)F)cc3)nn2)S(=O)(=O)C1 (stereo unspecified),.,5%,-3,.,.,.
COc1ccccc1CN(C)C(=O)CN1C(=O)c2ccccc2C1=O,66%,-21%,2,-20%,-15%,-19%
O=C(c1ccco1)N1CCN(C(=O)c2ccc(COc3ccc4c(c3)CCC4)o2)CC1,?,-5%[57.1 µM],-15,89µM*,-5%,?
CC1=C(C(=O)OCc2ccccc2)C(c2ccc(Cl)cc2Cl)NC(=O)N1CCCCCC(=O)O (stereo unspecified),-12%,8%,?,-12%,0%,0%
NC(=O)c1cc[n+](CC2=C(C(=O)O)N3C(=O)[C@@H](NC(=O)[C@@H](c4ccccc4)S(=O)(=O)[O-])[C@H]3SC2)cc1,14µM*,.,.,10µM*,27µM*,3.2µM*
CCN(c1ccccc1)S(=O)(=O)c1cccc(C(=O)OCC(=O)Nc2ccc(NC(C)=O)cc2)c1,4%,-2%,-10,.,-26%,-2%
CC/C=C1/N=C2C(=O)N(C)C(=O)N=C2N(C)N1,-19%,.,.,.,-9%,.
COc1ccc(CNC(=O)CCc2c(C)c3cc4c(C)c(C)oc4cc3oc2=O)cc1,13%,.,.,22µM*,-6%,-24%
CCCCOc1cc(NCc2ccccc2)c2ncn(C(C)C)c2c1,?,-4%,1,.,-23%,-19%
CCc1ccc2[nH]c(=O)c(C3C(C#N)=C(N)Oc4c3ccc3cccnc43)cc2c1 (stereo unspecified),45%,-14%,-51*,19%,-21%,?
COc1cc(OC)c(OC)cc1/C=C/c1nc2ccccc2o1,27%,.,.,.,-7%,.

# Source: PubChem
